Sampled rows, rich in hits. Any-hit rate of the full collection: about 2.8%.
WRN helicase inh – blocks human WRN helicase | Q14191 | WRN helicase unwinding, fluorescent forked duplex, kinetic | Potency, µM (series often up to 114 µM), inactives show at the highest dose activity change, negative = inhibition, usual class: inhibitors | actives 0.46% (n = 360,000) | AID 651768; also: potency is read from the fitted curve at half-maximal effect; % is scaled to controls: 0 for no effect and ±100 for the full control effect; nearly all actives have a fitted effect of over 55% in size
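Kinetic fluorescence helicase assay: unwinding of a quenched forked DNA duplex (100 nM final) with 2 mM ATP final raises red fluorescence (525/598 nm). Compounds sat 15 min at room temperature with 20 nM WRN beforehand.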
POLI inh – inhibitors of human DNA polymerase iota. Q9UNA4. Pol iota fluorescent replication assay, 10 min. Potency, µM (doses to about 115 µM), inactives show at the top dose activity, negative = inhibition, usual class: inhibitors. AID 588590. actives 1% (n = 390,000); also: potency is read from the fitted curve at half-maximal effect
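Fluorescent replication assay read twice, at 0 min and 10 min after adding 50 nM (final) substrate. Enzyme (10 nM) and compounds were first incubated 15 min at room temperature; enzyme-free buffer wells were negative controls.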
Pol eta inh-1 – DNA polymerase eta (human) inhibition. actives 1.2% (n = 390,000). Potency, µM (top dose mostly 114 µM), for the others: at the top dose activity change, negative = inhibition, actives largely listed as inhibitors. Q9Y253. recombinant Pol eta, fluorescent DNA replication assay; also: potency is read from the fitted curve at half-maximal effect; % is scaled to controls: 0 for no effect and ±100 for the full control effect
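Fluorescent replication assay: 50 nM final substrate added after a 15 min room-temperature compound preincubation with 10 nM enzyme. Signal taken at 0 min and again at 10 min.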
POLK inh – blocks human DNA polymerase kappa activity; Potency, µM (doses to about 107 µM), for inactives: at the top dose activity, negative = inhibition, actives largely listed as inhibitors; actives 0.53% (n = 400,000); purified Pol kappa, fluorescent DNA synthesis assay, 10 min; also: potency is read from the fitted curve at half-maximal effect; % is scaled to controls: 0 for no effect and ±100 for the full control effect
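Activity was followed as the change in fluorescence between reads at 0 and 10 min after starting the reaction with 50 nM substrate. Beforehand, 10 nM polymerase had been preincubated with compound for 15 min at room temperature.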
POLB inh – inhibitors of human DNA polymerase beta; P06746; Pol beta primer extension/strand displacement, fluorescence kinetic; Potency, µM (doses to about 114 µM), inactives show at the top dose activity change, negative = inhibition, usual class: inhibitors; actives 1.3% (n = 340,000); AID 485314; also: potency is read from the fitted curve at half-maximal effect; % is scaled to controls: 0 for no effect and ±100 for the full control effect
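Kinetic readout of DNA synthesis with strand displacement by Pol beta. Compound and 10 nM enzyme sit 15 min at room temperature; 50 nM substrate starts the reaction, read immediately and at 10 min.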
PI5P4K alpha inh – blocks human PI5P4K alpha kinase activity; P48426; PI5P4Kalpha enzyme, ADP-Glo luminescence, 60 min; hits give low values; max response, %; actives 1.2% (n = 330,000); AID 652105; active = max response of -50% or lower; inconclusive = between -30% and -50%; inactive = -30% or higher; also: value at the top dose of about 77 µM; % is scaled to controls: 0 for no effect and ±100 for the full control effect
Target sequence (P48426 whole entry, looked up): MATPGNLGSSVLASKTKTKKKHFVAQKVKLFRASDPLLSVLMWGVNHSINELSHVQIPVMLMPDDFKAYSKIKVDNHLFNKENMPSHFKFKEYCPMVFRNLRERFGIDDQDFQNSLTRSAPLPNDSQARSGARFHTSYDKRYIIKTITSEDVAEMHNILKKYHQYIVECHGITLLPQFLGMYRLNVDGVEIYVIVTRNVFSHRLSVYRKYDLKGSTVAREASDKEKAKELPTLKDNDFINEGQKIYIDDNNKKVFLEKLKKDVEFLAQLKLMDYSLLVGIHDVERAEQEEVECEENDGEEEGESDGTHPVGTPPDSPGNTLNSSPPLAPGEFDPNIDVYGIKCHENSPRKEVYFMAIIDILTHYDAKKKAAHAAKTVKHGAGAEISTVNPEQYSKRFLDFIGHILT
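ADP-Glo luminescence end-point read after a 60 min room-temperature kinase reaction of PI5P4Kalpha plus substrate, initiated with ATP at 5 microM final. Buffer: 0.038 M HEPES pH 7.4, EGTA, 0.1% CHAPS, 5% DMSO.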
Pol eta inh-2 – Pol eta (human) inhibition, cherry-pick confirmation. Pol eta primer extension, TAMRA/BHQ fluorescence, 10 min. Potency, µM, hits mostly inhibitors. actives 64% (n = 2,600). shares compounds with Pol eta inh-1; also: potency is read from the fitted curve at half-maximal effect
* hit, by the source's call; ? = inconclusive; . = no result shown; [ ] = remark or other dose. Unless noted, calls follow the shape of the dose curve; as a rule, active = well fitted curve in the direction sought with a large enough effect; inconclusive = small, poorly fitted or top-dose-only effect, or another doubt; inactive = no such curve, though single readings can be large; an effect the other way counts as inactive or inconclusive.

SMILES	WRN helicase inh	POLI inh	Pol eta inh-1	POLK inh	POLB inh	PI5P4K alpha inh	Pol eta inh-2
CC(=O)c1ccc(NC(=S)NC(=O)/C=C/c2ccccc2)cc1	-1%	30%	-21%	-8%	-22%	-4	.
CN(C)c1ccc(N2C(=O)CSC2=S)cc1	?	?	-12%	-43%	-9%	-12	?
N#Cc1cccc(-c2nc(NCc3ccccc3)c3ccccc3n2)c1	.	.	.	-9%[60.1 µM]	.	.	.
CC(C)(O)CCCC(C)(O)c1ccc(C(=O)O)cc1O (stereo not drawn)	-7%[11.6 µM]	35µM*	10µM*	?	40µM*	4	60*
Cc1ccccc1NS(=O)(=O)c1ccc2[nH]cc(C(=O)NC(C)c3ccccc3)c(=O)c2c1 (stereo not drawn)	.	?	25µM*	4%[60.1 µM]	40µM*	.	?
Nc1ccc(C(Cc2ccnc3ccccc23)Cc2ccnc3ccccc23)cc1	.	9%	.	-9%	.	.	.
CCN(CC)Cc1c(NC(=O)c2ccc(OC)cc2)sc2c1CCCC2	.	-12%	-12%	-18%	1%	.	.
CCN(CC)c1cc(C)c2cc(NC(=O)/C=C/c3ccccc3OC(C)C)ccc2n1	.	10%	-23%	-8%	-2%	.	.
CC(=O)c1sc2nc(CSc3nnnn3-c3ccccc3)[nH]c(=O)c2c1C	28µM*	11µM*	10µM*	?	13µM*	-83*	67*
O=C(Nc1nnc(-c2ccccc2F)s1)C1CCCO1 (stereo not drawn)	-24%[57.1 µM]	50µM*	14µM*	?	32µM*	?	?
COc1ccc2c(c1)OC(=O)CC2c1ccccc1OC (stereo not drawn)	-2%	?	-17%	-11%	.	1	.
O=C(NNC(=O)C1C2C=CC(C2)C1C(=O)O)c1cc(Cl)ccc1O (stereo not drawn)	-2%	-10%	-8%	-7%	9%	2	.
CC1=NNC(=O)C1Cc1ccccc1C (stereo not drawn)	-9%	74%	-2%	-17%	-18%	19	.
Cc1nc(C)c(-c2ccc(SCC(=O)Nc3ccc(Cl)c(Cl)c3)nn2)s1	.	0%	-16%	-1%[60.1 µM]	-17%	.	.
COc1ccc(OC)c(CCNC(=O)c2ccc3c(=O)[nH]c4c(C(=O)NC(C)C)sc(=S)n4c3c2)c1	-21%[11.6 µM]	-13%	16µM*	-16%	8%	-6	43*
COc1ccc(C2/C=C\CN(CC3CC3)C(Cc3ccccc3)C(=O)N2Cc2ccc(F)cc2)cc1 (stereo not drawn)	.	-28%	.	-4%	.	.	.
Cc1ccc(C)n1-c1nc(=S)[nH][nH]1	?	?	45µM*	28µM*	-2%	.	76*
CCOc1ccc(NC(=O)CCNS(=O)(=O)c2ccc3c(c2)CC(C)N3C(C)=O)cc1 (stereo not drawn)	6%	25%	-22%	2%	31%	?	.
COc1ccc(/C(C)=N/Nc2cccc(C(=O)O)c2)cc1OC	-8%	56%	?	-18%	-24%	-13	.
O=C(CSc1nnc(-c2ccccc2F)n1C1CC1)Nc1cccnc1Cl	4%	4%	-10%	-7%	47%	-5	.
Cc1ccccc1NS(=O)(=O)c1ccc2[nH]cc(C(=O)N3CCCCC3)c(=O)c2c1	.	?	45µM*	-11%[60.1 µM]	?	.	76*
CC1=NOC(=O)/C1=C\c1ccc(-c2ccc(Br)cc2)o1	?	?	20µM*	-14%	32µM*	?	85*
CCOc1ccc(CNC(=O)CCC(=O)N2CC(C)Sc3ccccc32)cc1 (stereo not drawn)	.	16%	-5%	-7%	1%	.	.

Bioassay records: PubChem, National Center for Advancing Translational Sciences (NCATS)
